Source: PubChem BioAssay AID540336 (Broad Institute, 2011)
Values joined by “and” are separate entries in the source; they are usually repeats but may differ in a detail not shown here. Equal values may be shown once. Out of some 330,000 compounds screened, about 520 (0.16%) were called active.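 Rule for the calls: active = inhibition of at least 50% in every replicate; inconclusive = best replicate reaches 50% inhibition but some replicates fall short; inactive = the rest.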 Shown is part of a subset that was picked to be rich in actives. The source holds several records for some structures; these can differ, active in one and inactive in another.

Molecular target: Histone acetyltransferase RTT109 (Candida albicans (strain SC5314 / ATCC MYA-2876)) (UniProt Q5AAJ8)
Sequence (Q5AAJ8 whole entry, looked up): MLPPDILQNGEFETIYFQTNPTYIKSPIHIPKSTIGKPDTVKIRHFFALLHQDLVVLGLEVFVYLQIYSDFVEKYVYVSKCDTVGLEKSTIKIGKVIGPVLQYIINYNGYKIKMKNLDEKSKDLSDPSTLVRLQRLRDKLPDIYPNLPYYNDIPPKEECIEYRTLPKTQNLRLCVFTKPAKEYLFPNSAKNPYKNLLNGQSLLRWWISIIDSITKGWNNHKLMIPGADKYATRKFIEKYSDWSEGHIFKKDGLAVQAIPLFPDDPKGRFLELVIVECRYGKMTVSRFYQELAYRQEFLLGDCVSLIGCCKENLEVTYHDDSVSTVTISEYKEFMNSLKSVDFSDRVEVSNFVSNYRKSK
Test: Rtt109-Vps75 histone acetyltransferase blockade – biochemical, ThioGlo CoA-SH fluorescence, plate reader, primary screen (AID 540336)
Conditions: purified Rtt109/Vps75, ThioGlo CoA-SH fluorescence, 4 h; at 34.9 µM; stronger effect = higher value

Row | Compound | inhibition
1 | FC(F)(F)c1ccc(-c2cccc3c2C2CC3CCN2Cc2ccccc2)cc1 (centres undefined) | -0.156% (inactive)
2 | O=[N+]([O-])c1ccc(COc2ccccc2CN2CCOCC2)cc1 | 9.55% (inactive)
3 | O=C(O)C(=Cc1ccccc1[N+](=O)[O-])c1ccccc1 | -1.92% (inactive)
4 | CCN(Cc1cc2cc(C)ccc2[nH]c1=O)S(=O)(=O)c1ccccc1 | 6.13% (inactive)
5 | Oc1c(C(c2ccccn2)N2CCOCC2)ccc2cccnc12 (centres undefined) | 51.7% (active)
6 | Cc1c(CCOC(=O)CC23CC4CC(CC(C)(C4)C2)C3)sc[n+]1Cc1ccc([N+](=O)[O-])cc1 | 64.3% (active) and -8% (inactive)
7 | CC(=O)Oc1ccc(OC(C)=O)c2c1C1C=CC2CC1 | -1.25% (inactive)
8 | O=C(Nc1ccc(S(=O)(=O)N2CCOCC2)cc1)C1CCN(S(=O)(=O)c2ccc(Cl)cc2)CC1 | 1.41% (inactive)
9 | Cc1nn(-c2ncccn2)c2c1C(=O)CC(C)(C)C2Br (centres undefined) | 8.81% (inactive)
10 | O=C(O)c1ccc([N+](=O)[O-])cc1Sc1ccsc1 | -13.5% (inactive)
11 | COc1ccc(Cl)cc1C=CC=NNC(=O)c1ccncc1 | -2.75% (inactive)
12 | Cc1cccc(NC(=S)N2CCC(C(=O)c3ccc(F)cc3)CC2)c1 | -3.47% (inactive)
13 | CCC(=O)N(CCc1ccccc1)Cc1cc2cc(C)ccc2[nH]c1=O | 54.1% (active)
14 | O=[N+]([O-])c1ccc(C=NN=Cc2ccc([N+](=O)[O-])cc2)cc1 | -12.3% (inactive)
15 | COc1ccc(-c2ccc3c(c2)[C@@H]2C[C@H](N(C)S(=O)(=O)c4ccccc4)[C@H]([C@H](C)O)C(=O)N2CC3)cc1 | -7.44% (inactive)
16 | COc1cc2c(cc1O)C(SC)=NC(C)(C)C2 | 85% (active)
17 | CC(C(=O)NC1CCS(=O)(=O)C1)N1C(=O)/C(=C/c2ccc(Cl)cc2)SC1=S (centres undefined) | 180% (active)
18 | O=C(OCCOc1ccccc1Cl)c1cc(S(=O)(=O)N2CCCCC2)ccc1N1CCOCC1 | 2.25% (inactive)
19 | COC(=O)c1c(NC(=O)C2CC(C)=C(C)CC2C(=O)O)sc2c1CCCCC2 (centres undefined) | 56.5% (active)
20 | N#CCSc1nc2c(c(=O)n1Cc1ccccc1)C1(CCCC1)Cc1ccccc1-2 | 8.15% (inactive)
21 | COc1ccc(N(C(=O)c2cccnc2)S(=O)(=O)c2ccc(OC)c(OC)c2)cc1 | -7.79% (inactive)
22 | O=C(Nc1ccc2c(c1)OCCO2)C1CCCN(c2ncccn2)C1 (centres undefined) | -8.66% (inactive)
23 | CCOC(=O)C1CCCN(C(=O)C2CCN(S(=O)(=O)c3ccc(Cl)c(C(F)(F)F)c3)CC2)C1 (centres undefined) | 10.8% (inactive)

Row | Compound | inhibition
24 | COc1ccccc1C(=O)c1ccccc1C(=O)c1ccccc1 | -0.662% (inactive)
25 | CC(C)(C)OC(=O)N1CCC(C(=O)Nc2cccc(C(=O)NCCc3ccccc3)c2)CC1 | 15.4% (inactive)
26 | COc1cc(/C=C/C(=O)OCC(=O)NC2CC2)cc(OC)c1OC | 10.9% (inactive)
27 | COC(=O)C1CC2=C(CC(C)(C)CC2=O)N(c2ccccc2)C1=O (centres undefined) | -0.664% (inactive)
28 | Cc1c(CCOC(=O)c2cc([N+](=O)[O-])ccc2Cl)sc[n+]1CCCCS(=O)(=O)[O-] | 12.5% (inactive)
29 | O=C(O)c1ccc(NN=CC2=C(N3CCOCC3)/C(=C/c3ccccc3)CC2)cc1 | -15.5% (inactive)
30 | C/C(=N\NC(=O)Cc1ccc(Cl)cc1)c1ccccn1 | 1.88% (inactive)
31 | O=C(Nc1ccccc1Cl)O/N=C(/c1ccccc1)c1ccccn1 | -0.825% (inactive)
32 | Cc1cccc(C2c3c(n(C)c(=O)n(C)c3=O)N=C3c4ccccc4C(=O)C32)c1 (centres undefined) | 29.8% (inactive)
33 | O=C(c1ccc2c(c1)C(=O)N(Cc1ccncc1)C2=O)N1CCN(S(=O)(=O)c2ccc(OC(F)(F)F)cc2)CC1 | 5.03% (inactive)
34 | Cc1ccc(C(=O)O)c(NC=O)c1OCc1ccccc1 | 2.64% (inactive)
35 | CC(C)(C)S(=O)(=O)N1Cc2cc(CO)cc(CCO)c2[C@H]1CCO | -3.04% (inactive)
36 | CC(C)C(=O)Nc1c2c(nn1-c1ccccc1)CSC2 | 2.65% (inactive)
37 | COc1ccccc1NC(=O)/C=C/C(N)=O | 121% (active)
38 | Cc1ccccc1Nc1nc(-c2cccnc2)cs1 | -4.39% (inactive)
39 | CC1(C)N=C(N)NC(Nc2ccc(Cl)cc2)=N1 | -1.08% (inactive)
40 | CCOc1ccc(-n2c(SCC(=O)Nc3ccc(OC)cc3)nc3sc4c(c3c2=O)CCN(C)C4)cc1 | 11.2% (inactive)
41 | CN(C)/C=C(/C(=O)c1ccccc1)S(=O)(=O)c1ccc(Cl)cc1 | 0.945% (inactive)
42 | Cn1cc(C2OC(=O)c3ccccc32)c2ccccc21 (centres undefined) | 0.802% (inactive)
43 | CCN(CC)CCCC(C)n1c2nc(=O)[nH]c(=O)c-2nc2cc(Cl)ccc21 (centres undefined) | 1.9% (inactive)
44 | CC(C)=CCc1ccc(O)c(=O)cc1C(C)C | 6.99% (inactive)
45 | CCCCN(C(=O)c1cccc(N2C(=O)c3ccccc3C2=O)c1)c1c(N)n(CCCC)c(=O)[nH]c1=O | 6% (inactive)
46 | C=CCNC(=O)C1CC2c3ccccc3C1c1ccccc12 (centres undefined) | 50.9% (active)

Row | Compound | inhibition
47 | CC1CN(Cc2ccco2)C(=S)N(c2ccccc2)C1=O (centres undefined) | 3.62% (inactive)
48 | O=C(CNC(=O)c1ccccc1F)OCC(=O)c1c[nH]c2ccccc12 | 3.64% (inactive)
49 | COc1cc2c(cc1OC)C(C(C)C)=NC(C)(C)C2 | -260% (inactive)
50 | CCOC(=O)Cc1csc(NC(=O)CSc2nc(C)cc(=O)[nH]2)n1 | 66.2% (active)
51 | CCOC(=O)CCC(NC(=O)c1ccc(CNc2nc3cc(C(F)(F)F)ccc3nc2C(=O)OCC)cc1)C(=O)OCC (centres undefined) | 9.24% (inactive)
52 | Cc1cc(C)nc(N2CCC(C(=O)Nc3ccc4c(c3)OCCO4)CC2)n1 | 54.4% (active)
53 | CC12CCCCC1=CC(=O)CC2 (centres undefined) | -10.3% (inactive)
54 | COc1ccc(CCNC(=O)COC(=O)c2cnc(Cl)c(Cl)c2)cc1 | 9.18% (inactive)
55 | OCCN1CCN(CCO)C1=S | -2.55% (inactive)
56 | O=C1OCC2=C1C(c1ccc(Cl)cc1)c1cc3c(cc1O2)OCO3 (centres undefined) | 8.44% (inactive)
57 | O=C(Nc1c(Br)cc2c(c1Br)Cc1ccccc1-2)C(F)(F)F | -19.3% (inactive)
58 | CCCCN1CC(CO)Oc2cccc(F)c2S1(=O)=O (centres undefined) | -0.514% (inactive)
59 | O=C1c2ccccc2C(=O)C1C(=O)C1CC1 | 0.0105% (inactive)
60 | O=C(OC12CC3CC(CC(C3)C1)C2)c1ccc(NCc2cc(O)ccc2O)cc1 | -1.56% (inactive)
61 | CC(=O)Oc1ccc(N(C(C)=O)S(=O)(=O)c2ccc3ccccc3c2)cc1Br | 2.06% (inactive)
62 | CC1C(C)N(C(=O)CCl)c2ccccc2N1C(=O)CCl (centres undefined) | -6.55% (inactive)
63 | COc1ccc(/C=C2\SC(=O)N(CCC(=O)NC3CCS(=O)(=O)C3)C2=O)cc1 (centres undefined) | 11.3% (inactive)
64 | O=C1/C(=C\c2ccc([N+](=O)[O-])cc2)CS(=O)(=O)C/C1=C/c1ccc([N+](=O)[O-])cc1 | -5.87% (inactive)
65 | NC(=O)C1(Nc2ccccc2Cl)CCCC1 | -1.87% (inactive)
66 | C[N+]1(CC(O)COc2ccccc2)CCN(C(=O)c2ccc([N+](=O)[O-])cc2)CC1 (centres undefined) | 52.5% (active)
67 | CCOC(=O)Cc1csc(NC(=O)CSc2ccc(Br)cc2)n1 | 2.14% (inactive)
68 | O=C(O)/C=C\C(=O)Nc1ccc(OCc2ccccc2)cc1 | 3.12% (inactive)
69 | O=C1C=C(NS(=O)(=O)c2ccccc2)C(=O)c2ccccc21 | -1.13% (inactive)

Row | Compound | inhibition
70 | O=C(Nc1c(Br)cc2c(c1Br)Cc1cc([N+](=O)[O-])ccc1-2)C(Cl)Cl | -4.04% (inactive)
71 | CCOc1cc2ccccc2cc1C(=O)Nc1ccccn1 | -0.763% (inactive)
72 | CCSc1nc2sc3c(c2c(=O)n1-c1ccc(C)cc1)CCN(C)C3 | 8.04% (inactive)
73 | Cc1ccc(C(=O)CSc2ccccc2C(=O)O)cc1 | -2.24% (inactive)
74 | O=C1CC(C(=O)O)NC(=S)N1 (centres undefined) | -12.1% (inactive)
75 | O=C(CC(=O)c1cccnc1)c1ccccc1 | 5.8% (inactive)
76 | CCN(CC)S(=O)(=O)c1cccc(NC(=O)c2ccc(S(=O)(=O)N3CCCC3)cc2)c1 | -3.62% (inactive)
77 | COc1ccccc1NC(=O)C[n+]1ccccc1 | -9.21% (inactive)
78 | CCN(CC(=O)Nc1c(F)cccc1F)C(=O)Cc1cccs1 | -5.91% (inactive)
79 | O=C(c1cccnc1)N(c1cc2sc(=O)oc2c2ccccc12)S(=O)(=O)c1ccccc1 | 101% (active)
80 | NC(=O)c1ncn([C@@H]2O[C@H](CNCc3cnc(N4CCOCC4)s3)[C@@H](O)[C@H]2O)n1 | 0.868% (inactive)
81 | C=CCN1C=C(C(=O)c2ccccc2)C(=O)CC1 | 9.46% (inactive)
82 | Cc1ccc2[nH]c(=O)c(CN(CCCN(C)C)C(=O)Nc3cccc(Cl)c3)cc2c1 | 6.58% (inactive)
83 | O=C(Nc1ccc(-c2csc(Nc3cccc(C(F)(F)F)c3)n2)cc1)c1cccc(C(F)(F)F)c1 | -6.03% (inactive)
84 | CC(=O)OCC(=O)C1(O)CCC2C3CC(C)C4=CC(=O)CCC4(C)C3C(O)CC21C (centres undefined) | -0.0615% (inactive)
85 | COc1cccc2oc(CCc3ccccc3)cc(=O)c12 | -16.8% (inactive)
86 | CN(C)C(CNC(=O)c1cc2ccccc2o1)c1ccccc1 (centres undefined) | 2.45% (inactive)
87 | Cc1cc2c(cc1C)NC1(C[C@H]3CCC(=O)N4CC[C@@H](C1)[C@@H]34)C(=NC(C)(C)CC(C)(C)C)N2 (some centres undefined) | -1.37% (inactive)
88 | C=CCNC(=O)C12CC3CC(C1)CC(C(=O)NCC=C)(C3)C2 | -14.4% (inactive)
89 | CC(=O)N(c1ccc2oc(=O)sc2c1)S(=O)(=O)c1ccc(C)cc1 | 134% (active)
